Inconclusive results are not listed. Where a call stands in place of a potency, no number is given. The source made the active and inactive calls. Unless noted, the call rests on the fitted dose curve; in most records, active means well fitted curve in the direction sought with a large enough effect; inconclusive means small, poorly fitted or top-dose-only effect, or another doubt; inactive means no such curve, though single readings can be large; an effect the other way counts as inactive or inconclusive.
How the values were obtained:
[1] = Nrf2 qHTS screen for inhibitors: Validation (AID 493153; active means well fitted inhibition curve with a large enough effect in the main read-out, with a control signal flat, not every such curve was filed as active; further: potency means the concentration at half of the fitted maximal effect); conditions: Potency: luciferase luminescence; viability change: measured here: cytotoxicity max response
Method in brief: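 Luminescence from an ARE-firefly luciferase reporter in A549 cells gives Nrf2 inhibition; an earlier CellTiter-Fluor fluorescent read flags cytotoxicity. Cells in 5% FBS OPTI-MEM received compound dilution series for 18-24 h at 37°C.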

[2] = qHTS for Inhibitors of Cell Surface uPA Generation: Validation Assay (AID 493164)
Method in brief: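 RAW 264.7 cells (4000/well) were plated overnight, then exposed for 18 h at 37 C, 5% CO2 to compounds in a 7-point 1:5 titration (2.45 nM–38.3 uM final). Intracellular ATP was read by ATP-Lite luminescence.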

[3] = biological target: Galactokinase (Homo sapiens) (UniProt P51570); assay: qHTS Validation Assay for Inhibitors of Human Galactokinase (GALK) (AID 493189)
Galactokinase (Homo sapiens), sequence (P51570 whole entry, looked up): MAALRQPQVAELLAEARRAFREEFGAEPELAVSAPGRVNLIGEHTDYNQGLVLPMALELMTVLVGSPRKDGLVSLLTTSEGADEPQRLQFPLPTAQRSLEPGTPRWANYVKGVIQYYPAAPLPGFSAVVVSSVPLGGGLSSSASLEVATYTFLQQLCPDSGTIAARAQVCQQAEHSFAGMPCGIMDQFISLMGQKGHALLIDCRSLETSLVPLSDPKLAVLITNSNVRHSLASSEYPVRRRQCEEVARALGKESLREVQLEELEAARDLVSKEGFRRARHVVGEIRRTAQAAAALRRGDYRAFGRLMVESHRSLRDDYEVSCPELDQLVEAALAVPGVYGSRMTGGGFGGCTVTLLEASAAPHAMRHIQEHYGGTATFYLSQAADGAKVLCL
Method in brief: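 GALK (5 nM) with 35 uM ATP and 100 uM galactose in HEPES pH 8.0 with MgCl2, NaCl, DTT and BSA. Reaction ran 1 h at room temperature. Residual ATP read by Kinase-Glo Plus luminescence.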

[4] = Validation screen for small molecules that induce DNA re-replication in SW480 colon adenocarcinoma cells (AID 504364)
Method in brief: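 250 cells/well; compound pinned in; 48 hr, 37 C, 5% CO2; Hoechst added, 40 min; nuclear fluorescence imaged, 405 ex / 500-530 em; re-replication scored as increase in high-intensity nuclei.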

[5] = biological target: Peptidyl-prolyl cis-trans isomerase NIMA-interacting 1 (Homo sapiens) (UniProt Q13526); assay: qHTS Validation Assay to Find Inhibitors of Pin1 (AID 504536; active means well fitted inhibition curve with a large enough effect in the polarisation, with a control signal flat, not every such curve was filed as active; the % refers to the polarisation)
Peptidyl-prolyl cis-trans isomerase NIMA-interacting 1 (Homo sapiens), sequence (Q13526 whole entry, looked up): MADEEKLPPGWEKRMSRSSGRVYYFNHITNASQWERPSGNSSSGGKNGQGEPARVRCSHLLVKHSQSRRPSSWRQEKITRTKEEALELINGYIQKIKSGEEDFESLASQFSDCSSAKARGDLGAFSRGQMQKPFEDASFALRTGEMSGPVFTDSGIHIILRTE
Method in brief: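 Fluorescence polarization competition: compounds (titration) displace HiFluor-488-labeled Pin1-1b peptide from Pin1 (0.3 uM final) in pH 7.5 HEPES buffer with DTT, 10 min at room temperature; %Activity normalized to no-enzyme wells, curves fitted.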

[6] = biological target: Phosphoglycerate kinase, glycosomal (Trypanosoma brucei brucei) (UniProt P07378); assay: qHTS Validation Assay to Find Inhibitors of Phosphoglycerate Kinase (AID 504547)
Phosphoglycerate kinase, glycosomal (Trypanosoma brucei brucei), sequence (P07378 whole entry, looked up): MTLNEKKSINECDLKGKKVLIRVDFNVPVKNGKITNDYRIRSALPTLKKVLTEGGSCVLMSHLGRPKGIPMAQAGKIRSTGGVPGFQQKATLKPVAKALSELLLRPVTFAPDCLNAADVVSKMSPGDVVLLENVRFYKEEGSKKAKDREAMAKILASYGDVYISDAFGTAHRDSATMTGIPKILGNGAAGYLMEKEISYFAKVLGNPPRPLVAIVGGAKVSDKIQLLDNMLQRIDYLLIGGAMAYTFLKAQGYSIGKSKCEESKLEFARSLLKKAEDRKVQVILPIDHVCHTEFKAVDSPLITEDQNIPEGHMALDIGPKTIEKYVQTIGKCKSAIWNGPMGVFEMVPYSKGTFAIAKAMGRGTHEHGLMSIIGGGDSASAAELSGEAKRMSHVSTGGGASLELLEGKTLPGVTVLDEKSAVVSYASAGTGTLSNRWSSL
Method in brief: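 Inhibition of the enzyme is judged by a Kinase-Glo Plus luminescent signal following a one-hour incubation at room temperature. Because 1,3-BPG is unstable, it is made in situ by GAPDH at 100nM final; no-PGK wells define the baseline.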

[7] = biological target: phosphoglycerate mutase (Leishmania major) (UniProt Q4Q090); assay: qHTS Validation Assay to Find Inhibitors of Phosphoglycerate Mutase (AID 504548); conditions: Potency: inhibition qHTS;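 further: end-point luminescence from Kinase-GloPlus after the PGAM reaction; series mostly up to about 58 µM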
phosphoglycerate mutase (Leishmania major), sequence (Q4Q090 1-553): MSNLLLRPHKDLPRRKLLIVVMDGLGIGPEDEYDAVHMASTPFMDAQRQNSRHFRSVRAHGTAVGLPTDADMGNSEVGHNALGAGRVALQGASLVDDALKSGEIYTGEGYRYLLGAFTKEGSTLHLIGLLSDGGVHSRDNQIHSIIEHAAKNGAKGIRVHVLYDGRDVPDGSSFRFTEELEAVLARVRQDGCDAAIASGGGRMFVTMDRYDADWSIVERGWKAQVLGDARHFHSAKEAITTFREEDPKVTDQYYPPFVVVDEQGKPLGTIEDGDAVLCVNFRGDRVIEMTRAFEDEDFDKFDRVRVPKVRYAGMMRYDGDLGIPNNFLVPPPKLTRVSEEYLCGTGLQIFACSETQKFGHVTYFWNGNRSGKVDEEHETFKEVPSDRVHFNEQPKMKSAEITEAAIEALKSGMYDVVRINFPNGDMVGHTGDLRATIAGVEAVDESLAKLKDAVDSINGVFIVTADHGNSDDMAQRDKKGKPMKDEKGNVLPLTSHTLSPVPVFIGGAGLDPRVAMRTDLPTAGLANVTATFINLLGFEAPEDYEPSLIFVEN
Method in brief: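 L. major PGAM (1.25nM final) was added to substrate buffer and pinned compound, incubated 45 minutes at room temperature, then Kinase-GloPlus added; luminescence read after 10 minutes. Buffer: 100 mM TEA pH 7.6, 5 mM MgCl2, 0.01% Tween-20.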

[8] = biological target: Ubiquitin carboxyl-terminal hydrolase 1 (Homo sapiens) (UniProt O94782); assay: Inhibitors of USP1/UAF1: Pilot qHTS (AID 504865);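 further: rhodamine fluorescence freed from ubiquitin-rhodamine substrate followed over time; top concentration of the series differs between compounds; nearly all actives have a fitted effect of over 35% in size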
Ubiquitin carboxyl-terminal hydrolase 1 (Homo sapiens), sequence (O94782 whole entry, looked up): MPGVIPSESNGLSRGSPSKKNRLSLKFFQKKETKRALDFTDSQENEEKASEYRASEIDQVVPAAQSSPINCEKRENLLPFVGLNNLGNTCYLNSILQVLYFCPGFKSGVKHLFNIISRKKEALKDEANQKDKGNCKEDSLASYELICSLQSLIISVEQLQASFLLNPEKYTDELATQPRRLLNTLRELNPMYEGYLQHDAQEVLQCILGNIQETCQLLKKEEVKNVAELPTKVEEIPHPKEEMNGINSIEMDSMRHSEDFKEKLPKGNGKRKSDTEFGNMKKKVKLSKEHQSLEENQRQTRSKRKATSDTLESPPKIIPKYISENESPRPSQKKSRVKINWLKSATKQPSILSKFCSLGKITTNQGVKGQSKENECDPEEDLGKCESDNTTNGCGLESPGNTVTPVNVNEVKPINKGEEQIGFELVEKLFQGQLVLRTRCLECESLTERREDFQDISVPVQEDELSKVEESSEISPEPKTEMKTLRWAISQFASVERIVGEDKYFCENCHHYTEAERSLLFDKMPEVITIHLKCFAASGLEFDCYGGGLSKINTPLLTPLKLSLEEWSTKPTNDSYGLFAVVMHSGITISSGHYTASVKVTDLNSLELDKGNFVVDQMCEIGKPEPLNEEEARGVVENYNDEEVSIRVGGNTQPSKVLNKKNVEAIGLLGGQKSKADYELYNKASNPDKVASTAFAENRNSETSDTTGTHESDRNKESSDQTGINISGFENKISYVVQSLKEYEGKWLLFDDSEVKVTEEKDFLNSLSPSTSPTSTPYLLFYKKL
Method in brief: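 USP1/UAF1 complex at 1 nM preincubated 15 min at room temperature with compound, then Ub-Rho substrate added at 150 nM final. Fluorescence (480/540 nm) read kinetically in 50 mM HEPES pH 7.8, 0.5 mM EDTA, 1 mM TCEP, 0.1 mg/ml BSA, 0.01% Tween-20.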

[9] = qHTS for Inhibitors of ATXN expression: Validation of Cytotoxic Assay (AID 588349)
Method in brief: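 Read-out: ATP-based luminescence (CellTiter Glo) reflecting viability of HEK293 cells after 72 hr incubation at 37 degrees C with a concentration series of each compound.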

[10] = qHTS for Inhibitors of ATXN expression: Validation (AID 588378); further: series mostly up to about 57 µM; nearly all actives have a fitted effect of over 75% in size
Method in brief: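 HEK293 cells carrying ATXN2-firefly luciferase reporter, treated with compound 24 h at 37 °C. Viability read first by CellTiter-Fluor (405/525 nm), then reporter expression by Bright-Glo luminescence; controls were a known ATXN2 expression inhibitor and a luciferase inhibitor.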

Row | Compound | Potency [1] | viability change [1] | outcome [2] | Potency [3] | Potency [4] | Potency [5] | Potency [6] | Potency [7] | Potency [8] | Potency [9] | Potency [10]
1 | NCC(O)(CS(=O)(=O)O)c1ccc(Cl)cc1 (centres undefined) | inactive | 4.12% | inactive | inactive | inactive | inactive | inactive | inactive | inactive | inactive | inactive
2 | COC1(C2=NCCN2)COc2ccccc2O1 (centres undefined) | inactive | -0.853% | inactive | inactive | inactive | inactive | inactive | inactive | inactive | inactive | inactive
3 | CC(=O)NCCc1c[nH]c2ccc(O)cc12 | inactive | -0.372% | inactive | inactive | inactive | inactive | inactive | inactive | inactive | inactive | inactive
4 | NCCNS(=O)(=O)c1cccc2c(Cl)cccc12 | inactive | -10.5% | inactive | inactive | inactive | inactive | inactive | inactive | inactive | inactive | –
5 | CNC(=O)c1cc2c(cn1)[nH]c1ccccc12 | inactive | -3.36% | inactive | inactive | inactive | inactive | inactive | inactive | inactive | inactive | inactive
6 | CCCn1c(=O)c2c(ncn2C)n(CCC)c1=O | inactive | 3.43% | inactive | inactive | inactive | inactive | inactive | inactive | inactive | inactive | inactive
7 | O=C(O)C1CCCNC1 (centres undefined) | inactive | 1.96% | inactive | inactive | inactive | inactive | inactive | inactive | inactive | inactive | inactive
8 | NC1CONC1=O (centres undefined) | inactive | 2.91% | inactive | inactive | inactive | inactive | inactive | inactive | inactive | inactive | inactive
9 | Nc1ncnc2c1ncn2C1CCCC1 | inactive | 4.78% | inactive | inactive | inactive | inactive | inactive | inactive | inactive | inactive | inactive
10 | Cc1ccc2c(c1)C(N1CCN(C)CC1)=Nc1cccnc1N2 | inactive | 3.55% | inactive | inactive | inactive | inactive | inactive | inactive | inactive | inactive | inactive
11 | CC(=O)[C@H]1CCC2C3CC=C4C[C@@H](OS(=O)(=O)O)CC[C@]4(C)C3CC[C@@]21C (some centres undefined) | inactive | 2.24% | inactive | inactive | inactive | inactive | inactive | inactive | inactive | inactive | inactive
12 | O=C(O)Cc1ccc(O)c(O)c1 | inactive | 9.81% | inactive | inactive | inactive | inactive | inactive | inactive | inactive | inactive | inactive
13 | CNc1cc(NS(=O)(=O)c2ccc(N)cc2)nc(NC)n1 | inactive | 6.74% | inactive | inactive | inactive | inactive | inactive | inactive | inactive | inactive | inactive
14 | CCCCC[C@H](CC(=O)NO)C(=O)N[C@H](C(=O)N1CCC[C@H]1CO)C(C)C | 16.4 µM (active) | 2.77% | inactive | inactive | inactive | inactive | inactive | inactive | inactive | – | –
15 | N[C@@H](Cc1ccc(F)cc1)C(=O)O | inactive | -9.16% | inactive | inactive | inactive | inactive | inactive | inactive | inactive | inactive | inactive
16 | N=C(N)c1ccc(OCCCCCOc2ccc(C(=N)N)cc2)cc1 (tested in a mixture with another compound) | inactive | -17% | inactive | inactive | inactive | inactive | inactive | inactive | inactive | inactive | inactive
17 | Cn1c(=O)[nH]c2ncn(C)c2c1=O | inactive | 1.53% | inactive | inactive | inactive | inactive | inactive | inactive | inactive | inactive | inactive
18 | NC(N)=N[C@@H](CCC(=O)O)C(=O)O | inactive | 6.59% | inactive | inactive | inactive | inactive | inactive | inactive | inactive | inactive | inactive
19 | CC(=O)NNC(=O)N1Cc2ccccc2Oc2ccc(Cl)cc21 | inactive | -4.76% | inactive | inactive | inactive | inactive | inactive | inactive | inactive | inactive | inactive
20 | O=C(O)c1cc2cc(F)ccc2[nH]1 | inactive | 4.46% | inactive | inactive | inactive | inactive | inactive | inactive | inactive | inactive | inactive
21 | NC1C=CC=C(C(=O)O)C1 (centres undefined) | inactive | 17.7% | inactive | inactive | inactive | inactive | inactive | inactive | inactive | inactive | inactive
22 | O=S(=O)(c1cccc2c(Cl)cccc12)N1CCCNCC1 | inactive | 2.63% | inactive | inactive | inactive | inactive | inactive | inactive | inactive | inactive | –
23 | NC1(C(=O)O)CC1 | inactive | 4.01% | inactive | inactive | inactive | inactive | inactive | inactive | inactive | inactive | inactive

From PubChem BioAssay (NCATS)
